# Measured values reported in PubChem BioAssay AID588458 (Sanford-Burnham Center for Chemical Genomics, 2011).
# Among all 360,000 compounds or so, about 3,000 (0.83%) were called active. This is one part of a sample in which actives are shown more often than they occur. Values without a mark were called inactive. Rule as the data show it: active = inhibition above about 50%; inactive = the rest.
# Target: DNA (cytosine-5)-methyltransferase 1 (Homo sapiens) (UniProt P26358)
# Assay: human DNMT1 methyltransferase inhibitors, primary screen, biochemical, molecular beacon, fluorescence, HinP1I cleavage, uHTS (AID 588458)
# Details: at 10 µM, hits give high values
# Chain of DNA (cytosine-5)-methyltransferase 1 (Homo sapiens) (P26358 504-1616 limits assumed): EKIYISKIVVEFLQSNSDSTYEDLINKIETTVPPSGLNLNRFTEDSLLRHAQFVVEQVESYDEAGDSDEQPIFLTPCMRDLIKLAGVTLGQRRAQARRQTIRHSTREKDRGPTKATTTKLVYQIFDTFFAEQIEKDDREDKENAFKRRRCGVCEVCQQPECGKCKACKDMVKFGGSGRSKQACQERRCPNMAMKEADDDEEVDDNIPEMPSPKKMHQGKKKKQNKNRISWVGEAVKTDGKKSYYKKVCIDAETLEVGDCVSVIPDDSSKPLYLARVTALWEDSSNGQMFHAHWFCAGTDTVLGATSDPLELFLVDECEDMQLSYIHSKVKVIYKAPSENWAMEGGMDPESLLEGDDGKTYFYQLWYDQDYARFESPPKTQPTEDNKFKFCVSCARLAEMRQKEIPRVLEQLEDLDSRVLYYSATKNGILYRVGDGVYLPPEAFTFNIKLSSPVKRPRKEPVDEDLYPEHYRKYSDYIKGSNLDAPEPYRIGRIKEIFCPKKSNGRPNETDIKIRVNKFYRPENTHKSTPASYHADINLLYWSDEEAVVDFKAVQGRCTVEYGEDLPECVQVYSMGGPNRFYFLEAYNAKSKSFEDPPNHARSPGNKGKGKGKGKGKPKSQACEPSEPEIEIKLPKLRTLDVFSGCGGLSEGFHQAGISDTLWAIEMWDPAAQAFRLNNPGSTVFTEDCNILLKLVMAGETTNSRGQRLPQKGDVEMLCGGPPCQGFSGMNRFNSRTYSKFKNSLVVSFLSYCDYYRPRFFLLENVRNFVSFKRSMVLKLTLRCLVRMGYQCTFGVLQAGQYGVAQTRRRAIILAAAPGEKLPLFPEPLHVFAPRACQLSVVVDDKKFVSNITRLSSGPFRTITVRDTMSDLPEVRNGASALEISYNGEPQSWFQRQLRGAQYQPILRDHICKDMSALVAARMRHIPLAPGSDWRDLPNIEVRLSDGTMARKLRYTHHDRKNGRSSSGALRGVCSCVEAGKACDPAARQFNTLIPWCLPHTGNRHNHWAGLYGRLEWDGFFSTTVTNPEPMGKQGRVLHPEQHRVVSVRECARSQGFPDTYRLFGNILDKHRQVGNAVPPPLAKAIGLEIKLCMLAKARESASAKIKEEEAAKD
row,SMILES,inhibition (reported as % activation of signal)
1,Cc1oc(CC(C)C)c(CN2CCCC2)c1C(=O)O,-0.29%
2,O=C(COC(=O)CSc1nnc(-c2ccc(Cl)cc2)o1)Nc1cc(Cl)cc(Cl)c1,3.58%
3,O=c1[nH]c(/C=C/c2cccc(Br)c2)nc2ccccc12,53% (active)
4,COc1ccccc1C(=O)Nc1ccc(OCC(=O)N2CCCCC2)cc1,5.57%
5,CCN1CCN(c2ccc(S(=O)(=O)N3CCCCC3)cc2NC(=O)c2cccc(NC(C)=O)c2)CC1,-6.35%
6,CCN(CC(=O)NCC(=O)Nc1cccc(C)c1C)Cc1ccccc1,0.32%
7,Cc1cc(C)c(C(=O)CSc2nc(C)cc(=O)[nH]2)c(C)c1,-2.03%
8,Cc1ccc(CNC(=O)CSc2nnc3c(n2)[nH]c2ccc(F)cc23)cc1,57.3% (active)
9,CCCNC(=O)C(=O)Nc1cc2c3c(c1)CCC(=O)N3CCC2,-0.17%
10,CC1CN(C(=O)c2ccccc2NS(=O)(=O)c2cccc([N+](=O)[O-])c2)CC(C)O1 (configuration not stated),65.4% (active)
11,CCOc1cc(NC(=O)c2ccco2)c(OCC)cc1NC(=O)COc1ccccc1,67.3% (active)
12,Cc1ccc(C(C(=O)NCC2CCCO2)N(C(=O)c2snc(C(N)=O)c2N)c2ccc(C(C)C)cc2)o1 (configuration not stated),0.65%
13,Cc1ccc(NC(=O)c2cc(-c3ccc(C)o3)nc3ccccc23)nc1,76.5% (active)
14,C/C(=N/N1CCN(Cc2cccc3ccccc23)CC1)c1cccnc1,-1.56%
15,CCC/C=C(\CCC)C(NC(=O)Cc1ccccc1)c1ccc(C(=O)OC)cc1 (configuration not stated),64.2% (active)
16,O=C(COC(=O)CSc1ccccc1)Nc1ccc(F)cc1F,-0.57%
17,CCCn1nnnc1NCc1ccc(CC)cc1,0.45%
18,Cc1ccc2[nH]c(=O)c(-c3nc4c(C)cccn4c3NCc3ccco3)cc2c1,50.4% (active)
19,Cc1noc(C)c1COC(=O)COc1ccc(-c2ccccc2)cc1,-6.7%
20,Cc1ccccc1-n1cc(CNC(=O)CC2C(=O)NCCN2C/C=C/c2ccccc2)cn1 (configuration not stated),68.2% (active)
21,CN(C)CCNC(=O)c1cccc(-c2cnc3c(NC=O)cc(-c4cccc(C(F)(F)F)c4)cn23)c1,-1.67%
22,CCOC(=O)Cc1csc(NC(=O)COc2ccc3c(C)cc(=O)oc3c2)n1,-0.49%
23,COc1cc(OC)cc(C(=O)NNC(=O)Cc2cccs2)c1,7.66%
24,CCCCNC(=O)CCn1c(=O)c2ccccc2n(Cc2cc(C)ccc2C)c1=O,55.4% (active)

row,SMILES,inhibition (reported as % activation of signal)
1,COc1ccc(C(=O)OCC(=O)NCCCc2ccccc2)cc1OC,0.32%
2,CCOC(=O)C1CCCN(C(=O)CSc2nnc3nc(C)cc(C)n23)C1 (configuration not stated),0.98%
3,c1coc(-c2nc3nc4ccccc4n3nc2-c2ccco2)c1,86.2% (active)
4,CC(Sc1cccc[n+]1[O-])C(=O)Nc1cccc(S(=O)(=O)N2CCOCC2)c1 (configuration not stated),1.02%
5,COc1ccccc1C(CNC(=O)c1cccc(NS(=O)(=O)c2ccc(Br)cc2)c1)N(C)C (configuration not stated),2.12%
6,CC1(C(=O)NCc2ccc(F)c(F)c2)Cc2c(-c3ccc4c(c3)OCO4)ccnc2O1 (configuration not stated),-0.89%
7,Cc1c(-c2ccccc2)n[nH]c1C(=O)N=Nc1c(O)[nH]c2ccccc12,47.8%
8,O=C(CCN1CCc2ccccc2C(O)(c2ccccc2)C1)c1ccc2c(c1)OCCO2 (configuration not stated),-2.82%
9,CC(C)(C)NC(=O)CN(Cc1cccs1)C(=O)CNS(=O)(=O)c1ccccc1,-3.38%
10,O=C(CN1C(=O)/C(=C\c2ccccc2F)SC1=S)Nc1nc2ccccc2s1,-44.4%
11,O=C(COC(=O)c1ccccc1O)NCc1ccco1,50%
12,O=C(CN1CCN(c2ncccn2)CC1)Nc1ccccc1C(F)(F)F,1.55%
13,CCOc1cc(C(=O)Nc2c(C)ccc3nsnc23)cc(OCC)c1OCC,1.78%
14,C/C=C\C=C\C(=O)N1CC2(CC(c3cccc(NC(=O)/C(C)=C\C)c3)=NO2)C[C@H]1C(N)=O (some centres not stated),-7.28%
15,Nc1ncnc(Nc2cccc(Cl)c2Cl)n1,0.57%
16,CC(C)(C)n1nc(Cc2cccc3ccccc23)c(C#N)c1N,3.39%
17,N#Cc1c(NC(=O)CCCN2C(=O)c3ccccc3C2=O)oc(-c2ccccc2)c1-c1ccccc1,-7.82%
18,O=C(CCSCCc1ccccn1)Nc1nccs1,-3.62%
19,N/C(=N\S(=O)(=O)c1cc(C(F)(F)F)cc(C(F)(F)F)c1)c1cccs1,3.6%
20,COCC(=O)N(C)[C@H]1C[C@H]2c3cc(Oc4ccccc4C)ccc3CCN2C(=O)[C@H]1[C@H](C)O,-0.44%
21,COC(=O)c1ccc(C2NC(=O)NC(C)=C2C(=O)N(C)C)cc1 (configuration not stated),0.97%
22,CCN(CC)C(=O)CSc1nnc(-c2ccc(S(=O)(=O)NCc3ccccc3Cl)cc2)o1,4.4%
23,CCCc1nc(-c2cc3cc(C)ccc3[nH]c2=O)no1,-2.69%
